Screening results deposited in PubChem by National Center for Advancing Translational Sciences (NCATS).
Sampled rows, rich in hits. Any-hit rate of the full collection: about 2.4%.
D2 ag-1 = HTS Assay for Allosteric Agonists of the Human D2 Dopamine Receptor: Primary Screen for Agonists; D(2) dopamine receptor (Homo sapiens), P14416; HEK293 T-REx D2 cells, calcium flux agonist mode; hit rate 0.53% among 340,000; activation, % at 2 µM;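 active means activation over 3 SD above normal in the single-dose calcium agonist read, cut at about 30% in these data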; further: 0% is about no effect
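HEK293 Trex D2 cells, tetracycline-induced, o/n 30 C 5% CO2; no-wash Ca dye, RT 30–90 min; 10-cycle baseline, 23 nl cpd added, kinetic Ca read 180 s; agonist hits = positive Ca response.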
D2 PAM-1 = Beta-Arrestin HTS for Positive Allosteric Modulators of the Human D2 Dopamine Receptor: Potentiators. DiscoveRx D2 beta-arrestin cells, luminescence, 90 min; 100% = 57 uM dopamine signal. AID 624464, 2012. D(2) dopamine receptor (Homo sapiens), P14416. potentiation, % (concentration not given with the values). hit rate 0.23% among 360,000; in the data active means potentiation above about 50%; inconclusive means mostly about 30% to 49%
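PathHunter beta-arrestin assay in DiscoveRx D2 cells. Compounds were added with an EC20 of dopamine (50 nM final) for 90 min at 37 deg C. Luminescence was read 1 h after detection reagent, with 57 uM dopamine as the EC100 control.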
D2 antag = HTS Assay for Allosteric Antagonists of the Human D2 Dopamine Receptor: Primary Screen for Antagonists. HEK293 TREx D2 cells, calcium flux, dopamine EC80. inhibition, % at 10 µM. AID 485344, 2010. hit rate 2% among 340,000. D(2) dopamine receptor (Homo sapiens), P14416; in the data active means inhibition above about 30%; inactive means below that, where a call was filed; further: 0% is about no effect
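Compounds are added to dye-loaded, induced HEK293 T-REx cells coupled to calcium release via D2; after a 3 min kinetic read an EC80 dopamine stimulus is given and fluorescence is recorded for 3 more min.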
D2 PAM-2 = HTS Assay for Positive Allosteric Modulators of the Human D2 Dopamine Receptor: Primary Screen for Potentiators | AID 485347, 2010 | HEK293 T-REx D2, calcium flux, EC20 dopamine potentiation | hit rate 0.34% among 340,000 | potentiation, % at 10 µM;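 active means potentiation over 3 SD above the plate norm, cut at about 30% in these data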; further: 0% is about no effect
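Potentiation of an EC20 dopamine calcium response measured kinetically over 180 s, after a preceding 180 s compound-only read flagging agonists. Cells: inducible Hek293 Trex D2 line, 4000/well, cultured overnight at 30 C before dye loading.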
D2 ag-2 = Beta-Arrestin HTS for Positive Allosteric Modulators of the Human D2 Dopamine Receptor: Agonists. hit rate 0.084% among 360,000. activation, % (concentration not given with the values). D(2) dopamine receptor (Homo sapiens), P14416. DiscoveRx PathHunter D2 beta-arrestin, luminescence, 90 min; 100% = 57 uM dopamine signal; in the data active means activation above about 40%; inconclusive means between about 15% and that limit
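Agonist mode: compounds alone added to overnight-plated D2 PathHunter cells for 90 min at 37 C, with 57 uM final dopamine (EC100) defining full response. Beta-arrestin recruitment detected by chemiluminescent reagent, read after 1 h at ambient temperature.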
D3 arrestin ag = qHTS of D3 Dopamine Receptor Agonist: D3 Dopamine Receptor B-arrestin Agonist Confirmatory Assay. shares compounds with D2 ag-1. Potency, µM (doses to about 76.9 µM), for the others: at the top dose activation, most hits filed as activators. hit rate 4% among 2,300. DiscoveRx D3 beta-arrestin cells, luminescence, 90 min;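 further: potency means the concentration at half of the fitted maximal effect; 100% = dopamine control response; nearly all actives have a fitted effect of over 70% in size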
Target sequence (P35462 whole entry, looked up): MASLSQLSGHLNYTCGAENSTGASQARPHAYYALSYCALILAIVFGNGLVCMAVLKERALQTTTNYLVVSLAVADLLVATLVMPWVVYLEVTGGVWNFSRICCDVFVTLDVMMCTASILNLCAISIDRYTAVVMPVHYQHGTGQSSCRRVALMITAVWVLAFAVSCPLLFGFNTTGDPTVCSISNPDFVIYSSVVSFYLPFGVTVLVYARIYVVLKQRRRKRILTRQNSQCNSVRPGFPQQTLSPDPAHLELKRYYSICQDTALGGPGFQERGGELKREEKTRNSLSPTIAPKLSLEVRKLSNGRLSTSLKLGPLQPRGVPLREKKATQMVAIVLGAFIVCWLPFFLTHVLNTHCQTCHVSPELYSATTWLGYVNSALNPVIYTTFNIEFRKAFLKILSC
D2 ag-3 = qHTS of D3 Dopamine Receptor Agonist: D2 Dopamine Receptor B-arrestin Agonist Counterscreen; Potency, µM (titrated, usually from 76.9 µM), inactives show at the top dose activation, hits mostly activators; hit rate 5.9% among 2,300; shares compounds with D2 ag-1; DiscoveRx PathHunter D2 beta-arrestin, luminescence, 90 min; response scale: percent relative to full dopamine signal; AID 720507, 2013; further: potency means the concentration at half of the fitted maximal effect; % of control where 0% means no effect; nearly all actives have a fitted effect of over 70% in size
Active calls of the source: *; ? = inconclusive; . = no result given. Unless noted, the call rests on the fitted dose curve; in most records, active means well fitted activation curve with a large enough effect; inconclusive means small, poorly fitted or top-dose-only effect; inactive means flat fitted curve, though single readings scatter.

SMILES	D2 ag-1	D2 PAM-1	D2 antag	D2 PAM-2	D2 ag-2	D3 arrestin ag	D2 ag-3
CCOc1ccc(N/C(N)=N/c2nc(C)cc(C)n2)cc1	.	30	.	.	2	2%	?
CN1CCc2c(sc(NC(=O)c3ccc(C(=O)c4ccccc4)cc3)c2C(N)=O)C1	69*	-5	37*	-13	-1	-9%	-1%
COc1cc(/C=N/NC(=O)c2cccc3ccccc23)cc(OC)c1O	0	7	3	3	7	.	.
COc1ccc(C(=O)CN2CCN(c3ncccn3)CC2)cc1	80*	-4	39*	-33	14	26%	27%
Cc1cn([C@H]2C[C@H](O)[C@@H](CNC(=O)[C@@H]3CCCN3Cc3ccccc3)O2)c(=O)[nH]c1=O	.	1	.	.	-6	.	.
CCCn1c(/C=C/c2ccco2)nc2ccccc21	10	-14	-5	-4	3	0%	8%
COc1cccc2cc(C(C)N(CCCN3CCOCC3)C(=S)Nc3cccc(C)c3)oc12 (stereo unspecified)	-1	-16	14	-13	-6	.	.
CN(CC(=O)N1CCN(Cc2ccccc2)CC1)C(=O)Cc1cccc2ccccc12	37*	-15	-15	0	0	0%	7%
O=S(=O)(NCC(c1cccnc1)N1CCN(Cc2ccccc2)CC1)c1cc(F)ccc1F (stereo unspecified)	70*	-5	43*	-15	11	4%	17%
CCCCOc1ccc(C(=O)N(Cc2nc(-c3ccc(Cl)cc3)no2)C(C)C)cc1	.	.	.	7	.	.	.
Cc1ccc2c(C)c(C(=O)N3CCN(Cc4ccc5c(c4)OCO5)CC3)oc2c1C	0	-32	5	-7	8	.	.
CC1CC(C)CN(CCOc2cccc(Cl)c2Cl)C1 (stereo unspecified)	88*	16	86*	-27	41*	?	?
COc1ccc(S(=O)(=O)N(CC(=O)Nc2cccnc2)c2ccc(C)cc2)cc1OC	0	.	.	-3	.	.	.
Cn1c(C=O)c(C#CC(C)(C)O)c2ccccc21	0	-14	-7	4	2	-4%	-4%
CCOc1ccccc1N1CCN(Cc2cccc(OC)c2OC)CC1	26	4	87*	-32	2	-22%	-3%
NC(=NC(=O)c1ccc(Cl)cc1)N1N=CCC1c1ccccc1 (stereo unspecified)	50*	2	23	-6	-4	-2%	5%
Cn1c(N)c(C(=O)CSc2nnc(-c3cccs3)n2C2CC2)c(=O)[nH]c1=O	77*	15	19	-21	?	21%	21%
CC(OC(=O)COc1ccc(C#N)cc1)C(=O)c1ccccc1 (stereo unspecified)	0	1	32*	3	3	-2%	-4%
O=C(O)CCc1ccc(-c2cccs2)n1CCc1ccccc1	.	-15	.	-11	3	5%	6%
Cc1c(C)n(C)c2ccc(C(=O)NCCCN3CCN(c4ccccc4F)CC3)cc12	67*	-33	98*	-39	9	9%	14%
COC(=O)c1[nH]c2ccccc2c1NC(=O)CN1CCN(C(=O)c2ccco2)CC1	58*	9	21	-19	?	?	19%
COc1cccc(OC)c1OCC(O)CN1CCN(c2ccccc2)CC1 (stereo unspecified)	78*	-31	115*	-24	?	?	?
Cc1cc2nc(C3CCN(CC4COc5ccccc5O4)CC3)[nH]c2cc1C (stereo unspecified)	47*	-8	11	-19	4	17%	?
O=C(NCC(c1cccs1)S(=O)(=O)c1cccs1)c1cccc(F)c1 (stereo unspecified)	0	.	.	20	.	.	.
CC(=O)c1ccc(OC2(C)CCN(Cc3ccc4ccccc4c3)C2)cc1 (stereo unspecified)	.	-16	.	.	3	.	.
SMILES	D2 ag-1	D2 PAM-1	D2 antag	D2 PAM-2	D2 ag-2	D3 arrestin ag	D2 ag-3
Cc1ccc(S(=O)(=O)C2(C(=O)NC3CCCCC3C)CC2)cc1 (stereo unspecified)	0	-6	5	0	-1	.	.
Cc1cc(C)cc(OCc2cc(=O)n3c(-c4ccccc4)csc3n2)c1	1	.	.	1	.	.	.
COc1ccccc1N(CC(=O)NCCSCc1ccc(C)cc1)S(=O)(=O)c1ccccc1	2	1	25	14	4	-3%	6%
O=c1[nH]c(CN(CCc2ccccc2)S(=O)(=O)c2ccc(Cl)cc2)nc2ccccc12	25	-12	-2	-9	-1	-10%	7%
CCOC(=O)C1(CCc2ccccc2)CCN(Cc2nccn2CC)CC1	0	-23	-6	4	-1	.	.
CCOc1ccc(OCCOCCN2CCCC2)cc1	1	13	-15	9	-2	.	.
CC1CC(C)CN(CC(O)COC2CC(C)CC(C)(C)C2)C1 (stereo unspecified)	.	-24	.	.	-5	.	.
Cc1cccc(C(=O)NCCN2CCN(c3ccccc3)CC2)c1	49*	-21	91*	-22	2	?	6%
CCOc1ccc(NC(=O)CC2C(=O)N(c3ccc(C)cc3)C(=O)N2C2CCCCC2)cc1 (stereo unspecified)	1	.	.	4	.	.	.
Cc1ccc2[nH]c(=O)c3cc(C(=O)N(C)Cc4ccco4)sc3c2c1	82*	-1	-11	-12	-6	-3%	-3%
COc1cccc(-n2c(-c3ccco3)nc3nc4ccccc4nc32)c1	0	-2	4	-13	-3	.	.
c1ccc(CCCN2CCN(c3ccccn3)CC2)cc1	76*	0	75*	-19	1	?	?
COc1cccc(/C=C/C(=O)OCC(=O)Nc2ccc(Cl)c(S(=O)(=O)N(C)C)c2)c1	2	0	-15	4	-3	.	.
O=C(NC(=S)Nc1ccc(Cl)c(C(=O)O)c1)c1cccc(COc2ccccc2)c1	-1	-14	-1	-8	-2	.	.
Cc1cccc(-n2c(=O)c3c4c(sc3n3cnnc23)CCCC4)c1	.	.	.	-5	.	.	.
